Experimental data from PubChem BioAssay AID1159580 (chemical genetic matrix, 2015).
Values joined by “and” are separate entries in the source; they are usually repeats but may differ in a detail not shown here. Equal values may be shown once. The campaign covered roughly 5,500 compounds. About 2,000 (36%) were called active. Not shown: some 18% with an inconclusive outcome. Rule as the data show it: active = normalized growth mostly below about 0.91 (no sharp cut-off); inconclusive = no clear call, values can overlap the other calls; inactive = mostly above about 0.92. Some of the results follow.

Assay: chemical genetic growth profiling, strain panel (AID 1159580);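 also: tested at 20 µM; growth read once vehicle control cultures reached saturation at 30 °C; 1 = growth at the plate median or of vehicle wells; lower values mean less growth of the strain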
Settings: S. cerevisiae deletion strains, growth OD
[1] = locus YAL013W, strain DEP1, active compounds read low
[2] = locus YAL040C, strain CLN3, active compounds read low
[3] = locus YCL061C, strain MRC1 (second series), active compounds read low
[4] = locus YDR363W, strain ESC2, active compounds read low
[5] = locus YER002W, strain NOP16, active compounds read low
[6] = locus YGR078C, strain PAC10, active compounds read low
[7] = locus YJR075W, strain HOC1, active compounds read low
[8] = locus YMR263W, strain SAP30, active compounds read low
[9] = locus YMR307W, strain GAS1, active compounds read low
[10] = locus YNL128W, strain TEP1, active compounds read low
[11] = locus YNL175C, strain NOP13, active compounds read low
[12] = locus YNL197C, strain WHI3, active compounds read low
[13] = locus YNL224C, strain SQS1, active compounds read low
[14] = locus YNL322C, strain KRE1, active compounds read low
[15] = locus YOR083W, strain WHI5 (second series), active compounds read low
[16] = locus YPL241C, strain CIN2, active compounds read low
[17] = locus YDR150W, strain NUM1, active compounds read low
[18] = locus YNL153C, strain GIM3, active compounds read low
[19] = locus YPL055C, strain LGE1, active compounds read low

Measured: normalized growth

C[C@@H](Oc1ccc(Oc2cnc3ccc(Cl)cc3n2)cc1)C(=O)O
inactive: [1] 1.04 | [2] 1.04 | [3] 1 | [4] 1.01 | [5] 0.995 | [6] 1.01 | locus YGR229C, strain SMI1, active compounds read low 1.02 | [7] 1 | [8] 1.01 | [9] 0.983 | [10] 0.996 | [11] 0.984 | [12] 0.996 | [13] 0.997 | [14] 1 | [15] 1 | [16] 1

Clc1cnc(Oc2ccc(Oc3ncc(Cl)cc3Cl)cc2)c(Cl)c1
inactive: [1] 1.03 | [2] 1.01 | [3] 1.01 | [17] 1.01 | [4] 1.03 | [5] 0.995 | [9] 1.02 | [10] 1.01 | [18] 1 | [11] 1 | [12] 1.02 | [13] 1.02 | [15] 1.06 | [19] 1.04 | [16] 1.01

Clc1ccc(Oc2ccnc3cc(Cl)ccc23)cc1
active: [1] 0.909 | locus YDR477W, strain SNF1, active compounds read low 0.678 | locus YER123W, strain YCK3, active compounds read low 0.517 | locus YER133W, strain GLC7, active compounds read low 0.613 | locus YGR040W, strain KSS1, active compounds read low 0.67 | [6] 0.92 | locus YHR030C, strain SLT2, active compounds read low 0.235 and 0.376 | locus YJL095W, strain BCK1, active compounds read low 0.49 | locus YJL157C, strain FAR1, active compounds read low 0.683 | [7] 0.804 | locus YKL203C, strain TOR2, active compounds read low 0.68 | locus YLR039C, strain RIC1, active compounds read low 0.779 | locus YLR085C, strain ARP6, active compounds read low 0.499 | locus YLR113W, strain HOG1, active compounds read low 0.379 | locus YMR205C, strain PFK2 (second series), active compounds read low 0.742 | locus YNL161W, strain CBK1, active compounds read low 0.897 | locus YNL183C, strain NPR1, active compounds read low 0.456 | locus YNR030W, strain Alg12, active compounds read low 0.802 | locus YOL136C, strain PFK27, active compounds read low 0.668 | locus YOR119C, strain RIO1, active compounds read low 0.684 | locus YOR231W, strain MKK1, active compounds read low 0.489 | locus YPL031C, strain PHO85, active compounds read low 0.599 | locus YPL153C, strain RAD53, active compounds read low 0.659 | locus YPL204W, strain HRR25, active compounds read low 0.598 | [16] 0.638 | locus YPL256C, strain CLN2, active compounds read low 0.447 | locus YPR135W, strain CTF4, active compounds read low 0.325 | strain NNK1, active compounds read low 0.88
inactive: locus YAR019C, strain CDC15, active compounds read low 0.898 | locus YBL105C, strain PKC1, active compounds read low 0.923 | locus YBR135W, strain CKS1, active compounds read low 0.913 | locus YBR136W, strain MEC1, active compounds read low 0.922 | locus YBR160W, strain CDC28, active compounds read low 0.918 | locus YBR229C, strain ROT2, active compounds read low 0.956 | locus YDL017W, strain CDC7, active compounds read low 0.919 | locus YDL028C, strain MPS1, active compounds read low 0.926 | locus YDL101C, strain DUN1, active compounds read low 0.915 and 0.93 | locus YDL108W, strain KIN28, active compounds read low 0.921 | locus YDL132W, strain cdc53, active compounds read low 0.91 | locus YDL214C, strain PRR2, active compounds read low 0.745 | locus YDR052C, strain DBF4, active compounds read low 0.918 | locus YDR054C, strain cdc34, active compounds read low 0.894 | [17] 0.943 | locus YDR226W, strain ADK1, active compounds read low 0.903 | locus YEL061C, strain CIN8, active compounds read low 0.944 | locus YFL009W, strain cdc4, active compounds read low 0.903 | locus YFL029C, strain CAK1, active compounds read low 0.898 | locus YFR003C, strain YPI1, active compounds read low 0.916 | locus YFR019W, strain FAB1, active compounds read low 0.893 | locus YFR028C, strain CDC14, active compounds read low 0.908 | locus YGR052W, strain FMP48, active compounds read low 0.659 | locus YGR092W, strain DBF2, active compounds read low 0.627 | locus YHR079C, strain IRE1, active compounds read low 0.546 | locus YHR082C, strain KSP1, active compounds read low 0.626 | locus YHR087W, strain rtc3, active compounds read low 0.923 | locus YHR205W, strain SCH9, active compounds read low 0.704 | locus YIL147C, strain SLN1, active compounds read low 0.924 | locus YJL128C, strain PBS2, active compounds read low 0.865 | locus YJR016C, strain ILV3, active compounds read low 0.914 | locus YJR043C, strain POL32, active compounds read low 0.964 | locus YJR066W, strain TOR1 (second series), active compounds read low 0.684 | locus YJR066W, strain TOR1, active compounds read low 0.544 | locus YKL048C, strain ELM1, active compounds read low 0.888 | locus YKL067W, strain YNK1, active compounds read low 0.735 | locus YKL101W, strain HSL1, active compounds read low 0.772 | locus YKL193C, strain SDS22, active compounds read low 0.911 | locus YLR058C, strain SHM2 (second series), active compounds read low 0.951 | locus YLR133W, strain CKI1, active compounds read low 0.772 | locus YLR262C, strain YPT6, active compounds read low 0.817 | locus YLR403W, strain SFP1, active compounds read low 0.675 | locus YML070W, strain DAK1, active compounds read low 0.681 | locus YML094W, strain GIM5, active compounds read low 0.994 | locus YMR001C, strain CDC5, active compounds read low 0.908 | locus YMR219W, strain ESC1, active compounds read low 0.948 | [8] 0.945 | locus YMR277W, strain FCP1, active compounds read low 0.915 | locus YNL006W, strain LST8, active compounds read low 0.92 | locus YNL020C, strain ARK1, active compounds read low 0.762 | [18] 0.98 | locus YNL207W, strain RIO2, active compounds read low 0.906 | locus YNL222W, strain SSU72, active compounds read low 0.916 | locus YNL298W, strain CLA4 (second series), active compounds read low 0.924 | locus YNL307C, strain MCK1 (second series), active compounds read low 0.701 | [14] 0.947 | locus YOL078W, strain AVO1, active compounds read low 0.904 | locus YOR061W, strain CKA2, active compounds read low 0.792 | locus YOR329C, strain SCD5, active compounds read low 0.912 | [19] 0.887 | locus YPL209C, strain IPL1, active compounds read low 0.918 | locus YPR025C, strain CCL1, active compounds read low 0.914 | locus YPR106W, strain ISR1, active compounds read low 0.896 | locus YPR111W, strain DBF20, active compounds read low 0.89 | strain TSCII, active compounds read low 0.9

NC(=NCc1ccc(Cl)c(Cl)c1)NC(=O)c1nc(Cl)c(N)nc1N
inactive: [2] 1.01 | [3] 0.999 | [4] 0.992 | [5] 1.01 | [8] 1.01 | [9] 0.993 | [18] 0.995 | [11] 1.02 | [12] 1.03 | [13] 1.03 | [14] 0.966 | [15] 1.01

CC(=O)OCC1=C(C(=O)O)N2C(=O)[C@@H](NC(=O)CCC[C@@H](N)C(=O)O)[C@H]2SC1
inactive: [2] 0.993 | [3] 1 | [17] 1.01 | [4] 1.03 | [5] 1.02 | [6] 0.993 | [9] 0.997 | [10] 0.98 | [11] 1.01 | [12] 1.02 | [13] 1.03 | [15] 1.04 | [19] 1.01 | [16] 1

c1ccc2c(c1)[I+]c1ccccc1-2
active: [1] 0.513 | [3] 0.63 | [4] 0.302 | [7] 0.429 | [13] 0.892 | [15] 0.569 | [16] 0.517
inactive: [2] 1.05 | [5] 1.02 | [11] 1.03 | [12] 0.958
